In the library only some 4.6% were active in any assay of this set; here they are far more common.
Epigenetic reg = derepresses silenced GFP reporter in murine cells; murine LDR cells, GFP reporter derepression, 30 h; Potency, µM (highest dose often 53.9 µM), for inactives: at the top dose GFP activation, most hits filed as activators; actives 0.2% (n = 280,000); active means well fitted activation curve with a large enough effect; further: potency means the concentration at half of the fitted maximal effect; % of control where 0% means no effect; nearly all actives have a fitted effect of over 60% in size
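Derepression of a silenced CMV-GFP reporter in murine LDR cells is scored by enumerating GFP-positive cells with a laser-scanning microplate cytometer after 30 hours of treatment at 37 C.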
D1 antagonist = blocks dopamine activation of the human D1 receptor; P21728; activity change, negative = inhibition, % at 10 µM; actives 3.2% (n = 360,000); HEK293 TREx D1 cells, calcium flux, dopamine EC80; hits give low values; in the data active means activity change below about -30%; further: on the % scale 0 is the no-effect control and ±100 the full control effect
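HEK293 T-REx cells expressing inducible, force-coupled D1 receptor; no-wash Ca dye, 30–90 min RT. Cmpd → 180 s read at 1 Hz → EC80 DA → 180 s read.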
TRHR agonist = agonists of human TRH receptor. TRHR cells, calcium flux fluo-8, FDSS agonist mode. activation, % at 2 µM. actives 0.18% (n = 360,000). AID 493084; further: 0% is about no effect
Target sequence (P34981 whole entry, looked up): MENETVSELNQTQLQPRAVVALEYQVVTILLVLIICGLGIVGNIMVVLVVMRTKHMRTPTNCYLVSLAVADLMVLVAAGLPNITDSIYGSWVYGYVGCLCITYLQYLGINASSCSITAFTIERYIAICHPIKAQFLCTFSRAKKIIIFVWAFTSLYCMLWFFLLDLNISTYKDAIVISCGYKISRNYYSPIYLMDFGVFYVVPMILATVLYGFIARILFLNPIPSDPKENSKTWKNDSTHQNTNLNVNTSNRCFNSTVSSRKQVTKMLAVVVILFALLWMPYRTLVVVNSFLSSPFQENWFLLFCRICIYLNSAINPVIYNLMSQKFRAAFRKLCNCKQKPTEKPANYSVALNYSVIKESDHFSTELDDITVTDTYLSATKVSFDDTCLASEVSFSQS
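Fluo-8-loaded TRHR cells; 10 s baseline, compound added, kinetic Ca2+ fluorescence read 1/s, agonist mode.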
TRHR PAM = TRH receptor (human) allosteric enhancement | actives 0.66% (n = 360,000) | enhancement, % at 2 µM | TRHR cells, fluo-8 calcium fluorescence, EC20 TRH enhancement | P34981; in the data active means enhancement above about 30%; further: 0% is about no effect
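Enhancer read-out: after compound pinning and an initial kinetic agonist-mode read, an EC20 of TRH (10 nM final) was injected and fluo-8 calcium signal (Ex 480/Em 530) followed at 1 s/cycle for 100 cycles in TRHR-expressing cells.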
D1 PAM = human D1 dopamine receptor positive modulation | P21728 | HEK293 TREx D1 cells, calcium flux, dopamine EC20 potentiation | potentiation, % at 10 µM | actives 0.036% (n = 360,000) | AID 504651; in the data active means potentiation above about 30%; further: 0% is about no effect
D1 ag = agonists of human D1 dopamine receptor; P21728; HEK293 T-REx D1 cells, calcium flux, agonist mode; activation, % at 2 µM; actives 1% (n = 360,000); AID 504660; further: 0% is about no effect
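Inducible HEK293 T-REx D1 cells, force-coupled to calcium signalling, were plated at 4000 cells/well with tetracycline and held overnight at 30 C. After no-wash calcium dye loading, compound-evoked calcium rise over 180 s flagged agonists.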
An asterisk follows results filed as active. Unless noted, no stated cut-off is given here; in the data, active means activation above about 30%; inactive means the rest.

Results for O=C(c1ccco1)N(Cc1cccc([N+](=O)[O-])c1)c1ccc(Br)cc1 ?
Epigenetic reg: 8%; D1 antagonist: -36*; TRHR agonist: 0; TRHR PAM: 21; D1 PAM: -2; D1 ag: 30

What do the screens show for `CCOc1ccc(OCC)c(NS(=O)(=O)c2cc(-c3cc(C)no3)ccc2C)c1`?
Epigenetic reg: -6%; D1 antagonist: -4; TRHR agonist: 0; TRHR PAM: 3; D1 PAM: -2; D1 ag: 2

How did COc1ccc(C(=O)NCC(c2ccc(N(C)C)cc2)N2CCc3ccccc32)cc1OC (centres undefined) do in these assays?
Epigenetic reg: -1%; D1 antagonist: -1; TRHR agonist: -2; TRHR PAM: -4; D1 PAM: 0; D1 ag: 3

What do the screens show for `O=C(Cc1cccc2ccccc12)Nc1c(F)cccc1F`?
D1 antagonist: -36*; TRHR agonist: -2; TRHR PAM: 4; D1 PAM: -5; D1 ag: 1

What do the screens show for `CC1CCN(S(=O)(=O)c2ccc3c(c2)oc(=O)n3CC(=O)N2CCc3ccccc3C2)CC1`?
Epigenetic reg: -1%; D1 antagonist: -65*; TRHR agonist: 0; TRHR PAM: -4; D1 ag: 0

Results for CCOc1ccc(NC(=O)CSc2nnc(CC)c(CC)n2)cc1 ?
Epigenetic reg: -2%; D1 antagonist: -3; TRHR agonist: 0; TRHR PAM: 8; D1 PAM: 4; D1 ag: 2

How did O=C(c1ccc(F)cc1)N1CCN(c2ccc(N3CCOCC3)nn2)CC1 do in these assays?
Epigenetic reg: -3%; D1 antagonist: -2; TRHR agonist: 0; TRHR PAM: -3; D1 PAM: 0; D1 ag: 0

What do the screens show for `CCN(CCO)Cc1csc2ccccc12`?
Epigenetic reg: -1%; D1 antagonist: -38*; TRHR agonist: 0; TRHR PAM: -1; D1 PAM: -2; D1 ag: 5

Results for COc1ccccc1NC(=O)CN1CCC(n2c(C)nc3cc(F)ccc32)CC1 ?
Epigenetic reg: 2%; D1 antagonist: 8; TRHR agonist: 2; TRHR PAM: 5; D1 PAM: -11; D1 ag: 2

Results for Cc1sc2ncnc(NCC3CCCO3)c2c1C (centres undefined) ?
Epigenetic reg: 2%; D1 antagonist: -30*; TRHR agonist: 0; TRHR PAM: 2; D1 PAM: -5; D1 ag: 12

How did COc1ccc(C2/C(=C(/O)c3ccc4c(c3)CC(C)O4)C(=O)C(=O)N2Cc2cccnc2)cc1 (centres undefined) do in these assays?
D1 antagonist: -42*; TRHR agonist: 0; TRHR PAM: 14; D1 PAM: 2; D1 ag: 0

Results for CC(C)C1(CCNC(=O)c2cccs2)CCOC(C)(C)C1 (centres undefined) ?
Epigenetic reg: -4%; D1 antagonist: 4; TRHR agonist: 1; TRHR PAM: -7; D1 PAM: 0; D1 ag: 1

What do the screens show for `CCSc1nsc(NC(=O)Nc2cccc(F)c2)n1`?
D1 antagonist: -44*; TRHR agonist: 7; TRHR PAM: -3; D1 PAM: -7; D1 ag: 42*

What do the screens show for `CCN1CN=C(NS(=O)(=O)c2ccc(C)cc2)NC1`?
Epigenetic reg: -3%; TRHR agonist: 0; TRHR PAM: 9; D1 PAM: -1; D1 ag: 34*

Results for O=C1C(=O)N(Cc2cccnc2)C(c2cccc(F)c2)/C1=C(/O)c1ccc2c(c1)OCO2 (centres undefined) ?
D1 antagonist: -62*; TRHR agonist: 2; TRHR PAM: -4; D1 PAM: -10; D1 ag: 2

How did Cc1ccc(NS(=O)(=O)c2ccc3c(c2)[C@H]2C=CC[C@H]2[C@@H](c2ccc(F)cc2)N3)cc1C do in these assays?
Epigenetic reg: -2%; D1 antagonist: -15; TRHR agonist: 0; TRHR PAM: 2; D1 PAM: -1; D1 ag: 5

Results for Cc1ccc(C)c(-n2nnc(-c3nc(-c4ccccc4C)no3)c2C)c1 ?
Epigenetic reg: -2%; D1 antagonist: -11; TRHR agonist: 0; TRHR PAM: -2; D1 PAM: -4; D1 ag: 3

How did COc1ccc(Br)cc1CN1CCN(Cc2c[nH]c3ccccc23)CC1 do in these assays?
D1 antagonist: -15; TRHR agonist: 3; TRHR PAM: 1; D1 PAM: -18; D1 ag: 38*

How did CCOC(=O)c1csc(-c2ccc(OC)c(OC)c2)n1 do in these assays?
Epigenetic reg: 0%; D1 antagonist: 25; TRHR agonist: 0; TRHR PAM: 5; D1 PAM: 3; D1 ag: 2

How did CC(NC(=O)c1ccc(NC(=O)c2nsc3ccccc23)cc1)c1ccccc1 (centres undefined) do in these assays?
Epigenetic reg: inconclusive; D1 antagonist: 9; TRHR agonist: 0; TRHR PAM: 4; D1 PAM: -1; D1 ag: 1

What do the screens show for `COc1ccc(C2=Nc3ccc(OC(F)(F)F)cc3NC(c3cccnc3)=N2)cc1`?
Epigenetic reg: -2%; D1 antagonist: 3; TRHR agonist: -3; TRHR PAM: -1; D1 PAM: -1; D1 ag: -1

Results for COc1ccc(Cl)cc1NC(=S)N1CCCCCC1 ?
D1 antagonist: -2; TRHR agonist: 0; TRHR PAM: 40*; D1 PAM: 0; D1 ag: 1

What do the screens show for `Nc1ccc(C(=O)Nc2ccc(OC(F)(F)C(F)F)c(NC(=O)c3ccc(N)cc3)c2)cc1`?
Epigenetic reg: 1%; D1 antagonist: -32*; TRHR agonist: 0; TRHR PAM: 1; D1 PAM: 1; D1 ag: 3

Results for O=C1C(Cl)=C(Nc2ccc(F)cc2)C(=O)N1CCc1ccccc1 ?
Epigenetic reg: 4%; D1 antagonist: -35*; TRHR agonist: 1; TRHR PAM: 4; D1 PAM: -3; D1 ag: 2

What do the screens show for `O=C(Nc1cccc(C(=O)N2CCN(c3ccc(Cl)cc3)CC2)c1)c1nsc2ccccc12`?
Epigenetic reg: 6%; D1 antagonist: -13; TRHR agonist: 0; TRHR PAM: -2; D1 PAM: 0; D1 ag: 2

How did Cc1ccc(NC(=O)CCc2c(C)nc3c(-c4ccc(F)cc4)c(C)nn3c2C)cc1F do in these assays?
Epigenetic reg: 0%; D1 antagonist: 5; TRHR agonist: 0; TRHR PAM: 7; D1 PAM: -4; D1 ag: 2

From PubChem
